Laboratory results taken from PubChem BioAssay.
“And” between values parts separate entries of the source, which are not always exact repeats. Equal values may be shown once. The source made the active and inactive calls. Cut-off read from the data, not from the text of the source, unless noted: active = inhibition above about 80%; inactive = the rest.

Assays:
[1] = viability loss with induced miR-34 in A549 – imaging, A549 dox-inducible miR-34, nuclei and caspase counts, primary screen (AID 1347080;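 active = compounds whose cell count with miR-34 switched on is under 0.7 times the count with it off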); conditions: A549 miR-34 inducible, Hoechst nuclei count, 48 h
[2] = MELAS cybrid and Rieske KO viability enhancers – cell-based, MELAS cybrids, Rieske KO mouse fibroblasts, CellTiter-Glo, primary screen (AID 1508586;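 active = mean z-score across replicates of 1.96 or higher in either the MELAS or the Rieske mutant cell line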;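 note: z relative to plate mean and SD of compound and empty wells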); conditions: low glucose
[3] = growth inhibition, single agent or in combination, cell-based, chromothripsis tumors, cisplatin or BGB combos (AID 1671449); conditions: LFS_MB_P medulloblastoma cells;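 note: cells exposed for 96 hours; 0% = vehicle DMSO and 100% = killing by high DMSO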
[4] = growth inhibition, single agent and combos, cell-based, chromothripsis tumors, cisplatin or BGB combos (AID 1671450); conditions: HDN33 neuroblastoma cells, stronger effect = higher value;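 note: cells exposed to compound for four days; 0% = vehicle DMSO and 100% = cell killing by high DMSO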
[5] = growth inhibition, single agents and combos, ICB984, cell-based, cisplatin or BGB combos, synergistic combos for chromothripsis tumors (AID 1671451; call rule not given here;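 note: cells exposed for 96 hours before readout; 0% = vehicle DMSO and 100% = killing by high DMSO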); conditions: ICB984 medulloblastoma cells, drug combinations, stronger effect = higher value
[6] = growth inhibition, single agents and combos, LFS_MB_1R, cell-based, cisplatin or BGB combos, synergistic combos for chromothripsis tumors (AID 1671452); conditions: LFS_MB_1R medulloblastoma cells, stronger effect = higher value;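 note: cells exposed for 96 hours before readout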
[7] = growth inhibition, single agents and combos, HTB85, cell-based, BGB or cisplatin IC20 combos, synergistic combos for chromothripsis tumors (AID 1671453); conditions: HTB85 osteosarcoma cells, drug combinations, stronger effect = higher value;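 note: cells exposed for 96 hours before readout; 0% = vehicle DMSO and 100% = high DMSO killing control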
[8] = growth inhibition, single agents and combos, CRL2098, cell-based, BGB or cisplatin IC20 combos, synergistic combos for chromothripsis tumors (AID 1671454); conditions: CRL2098 osteosarcoma cells, drug combinations, stronger effect = higher value;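 note: cells exposed for 96 h before readout; 0% = vehicle DMSO and 100% = killing by high DMSO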
[9] = growth inhibition, single agents and combos, HD-MB03, cell-based, BGB or cisplatin IC20 combos, synergistic combos for chromothripsis tumors (AID 1671455; in the data active = inhibition above about 83%;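 note: 0% = vehicle DMSO and 100% = high DMSO as cytotoxic control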); conditions: HD-MB03 medulloblastoma cells, stronger effect = higher value
[10] = growth inhibition, single agents and combos, UWB1.289, cell-based, BGB or cisplatin combos, synergistic combos for chromothripsis tumors (AID 1671456); conditions: UWB1.289 ovarian carcinoma cells, stronger effect = higher value;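 note: cells exposed to compound for four days; 0% = vehicle DMSO and 100% = killing by high DMSO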
[11] = growth inhibition, single agents and combos, LFS_MB_2R, cell-based, cisplatin combos, synergistic combos for chromothripsis tumors (AID 1671457); conditions: LFS_MB_2R medulloblastoma cells, stronger effect = higher value;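 note: cells exposed to compound for four days before readout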
[12] = growth inhibition, MDA-MB-436, cell-based, BGB or cisplatin combos, synergistic combos for chromothripsis tumors (AID 1671458; call rule not given here;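 note: cells exposed for 96 hours; 0% = vehicle DMSO and 100% = killing by high DMSO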); conditions: MDA-MB-436 breast carcinoma growth inhibition, drug combinations, stronger effect = higher value
[13] = UWB1.289_BRCA1 ovarian cancer growth, cell-based, BGB or cisplatin combinations (AID 1671459); conditions: UWB1.289 BRCA1 ovarian carcinoma, drug combinations, stronger effect = higher value
[14] = drug combination toxicity in non-malignant astrocytes – cell-based, BGB or cisplatin IC20 combos, cytotoxicity control for chromothriptic childhood tumor combination screen (AID 1671460); conditions: Human astrocytes, viability inhibition, drug combinations, at 0.5 µM, stronger effect = higher value;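 note: cells exposed to compounds for 96 hours before viability readout; 0% = vehicle and 100% = killing control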
[15] = BT084 cell growth, single and combined drugs, ICGC_MB145, cisplatin and BGB IC40 combos (AID 1671461); conditions: BT084 medulloblastoma cells, drug combinations, stronger effect = higher value;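 note: cells exposed to drugs for 96 hours; 0% = vehicle DMSO and 100% = high DMSO full killing control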
[16] = RCMB18 cell growth, single agent and combined, cisplatin and BGB IC40 combos (AID 1671462); conditions: RCMB18 medulloblastoma cells, stronger effect = higher value;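 note: cells exposed to compound for four days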
[17] = CRL1545 cell growth, single agent and combined, cisplatin and BGB IC20 combos (AID 1671464); conditions: CRL1545 osteosarcoma cells, stronger effect = higher value;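 note: cells exposed to compound for 96 hours before readout; 0% = vehicle DMSO and 100% = high DMSO killing control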
[18] = compounds altering viability of human ES cells (AID 493140; call rule not given here;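 note: cells exposed to compounds for four days before counting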); conditions: human embryonic stem cell survival screen; stronger effect = higher value
[19] = P. berghei load reduction in hepatocytes – cell-based, HepG2, luciferase luminescence, HepG2 viability, primary screen (AID 624349; in the data active = parasite load remaining mostly below about 12%, no sharp cut-off; inactive = mostly above about 10%;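 note: 100% = mean of DMSO negative control wells on the same plate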); conditions: P. berghei liver stage in HepG2, luciferase luminescence, concentration not given here; parasite load remaining: stronger effect = lower value; viability: measured here: HepG2 viability without parasites
[20] = stronger effect = lower value, cell number ratio, induced over uninduced
[21] = measured here: relative caspase fold change +Dox/-Dox
[22] = measured here: total cells with miR-34 induction, stronger effect = lower value
[23] = measured here: total cells without miR-34 induction
[24] = MELAS cybrid survival, CellTiter-Glo 48 h, stronger effect = higher value
[25] = Rieske KO mouse fibroblast survival, CellTiter-Glo 72 h
[26] = measured here: combination with BGB IC40, at 0.05 µM
[27] = measured here: with BGB IC20 combination, at 0.5 µM
[28] = measured here: with cisplatin IC20 combination, at 0.5 µM
[29] = measured here: combination with cisplatin, at 0.5 µM
[30] = measured here: combination with cisplatin, at 5 µM

With `Cc1cc(C#N)cc(C)c1Oc1nc(Nc2ccc(C#N)cc2)nc(N)c1Br` the fold change [1, 20] was 0.85 (inactive), the fold change [1, 21] was 2.01 and the cell count [1, 22] was 3910. For the same molecule, the cell count [1, 23] was 4600, the z-score [2, 24] was 0.252 (inactive) and the z-score [2, 25] was -0.21. The inhibition ([3]; at 0.5 µM, stronger effect = higher value) was -6.54% (inactive), the inhibition ([3]; measured here: combination with BGB IC20, at 0.005 µM) was -10% and the inhibition ([3]; measured here: combination with BGB IC40, at 0.005 µM) was -30.6%. The inhibition [3, 26] was -26%, the inhibition ([3]; measured here: combination with cisplatin, at 0.5 µM, stronger effect = higher value) was -19.3% and the inhibition ([3]; measured here: combination with cisplatin, at 5 µM, stronger effect = higher value) was -60.9%. For the same molecule, the inhibition ([4]; BGB combo, at 5 µM) was -14.1%, the inhibition ([4]; at 0.5 µM) was -5.11% (inactive) and the inhibition ([4]; cisplatin combo, at 5 µM) was -9.1%. It also gave an inhibition [4, 27] of -9.33%, an inhibition [4, 28] of 0.249% and an inhibition ([4]; single agent, at 5 µM) of -3.14%. For the same molecule, the inhibition ([5]; BGB IC20 combo, at 0.005 µM) was -6.67%, the inhibition ([5]; BGB IC40 combo, at 0.005 µM) was -12.8% and the inhibition ([5]; BGB IC40 combo, at 0.05 µM) was -9.57%. The inhibition ([5]; at 0.5 µM) was -33.3% (inactive), the inhibition ([5]; cisplatin combo, at 0.05 µM) was -12.6% and the inhibition ([5]; cisplatin combo, at 0.5 µM) was -45.3%. The inhibition ([5]; cisplatin combo, at 5 µM) was -4.46%, the inhibition ([5]; measured here: 5 uM single agent, at 5 µM) was -18.9% and the inhibition ([6]; at 0.5 µM) was -14.8% (inactive). It also gave an inhibition [6, 26] of -38.9%, an inhibition [6, 29] of -11.1% and an inhibition [6, 30] of -7.4%. The inhibition ([7]; at 0.5 µM) was -2.4% (inactive), the inhibition ([7]; measured here: with BGB IC20, at 0.5 µM) was -12.9% and the inhibition ([7]; measured here: with BGB IC20, at 5 µM) was -34.8%. The inhibition ([7]; measured here: with cisplatin IC20, at 0.5 µM) was -9.12%, the inhibition ([7]; measured here: with cisplatin IC20, at 5 µM) was -37.6% and the inhibition ([7]; single agent, at 5 µM) was -5.74%. For the same molecule, the inhibition ([8]; at 0.5 µM) was -46.8% (inactive), the inhibition ([8]; measured here: combination with BGB at IC20, at 0.5 µM) was -26.7% and the inhibition ([8]; measured here: combination with cisplatin at IC20, at 0.5 µM) was -48.1%. For the same molecule, the inhibition ([9]; at 0.5 µM) was -1.6% (inactive), the inhibition ([9]; measured here: combo with BGB at IC20, at 0.5 µM) was 6.5% and the inhibition ([9]; measured here: combo with cisplatin at IC20, at 0.5 µM) was -1.27%. The inhibition ([10]; at 0.5 µM) was 1.48% (inactive), the inhibition ([10]; measured here: inhibition with BGB combination, at 0.05 µM) was -24.8% and the inhibition ([10]; measured here: inhibition with cisplatin combination, at 0.05 µM) was 0.893%. For the same molecule, the inhibition ([11]; at 0.5 µM) was -10.7% (inactive), the inhibition [11, 29] was -24.9% and the inhibition [11, 30] was -73.7%. The inhibition ([12]; at 0.5 µM) was -26.8% (inactive), the inhibition ([12]; measured here: BGB combination, at 0.5 µM) was -22.5% and the inhibition ([12]; measured here: BGB combination, at 5 µM) was -28.6%. The inhibition ([12]; measured here: cisplatin combination, at 0.5 µM) was -43.6%, the inhibition ([12]; measured here: cisplatin combination, at 5 µM) was -39.5% and the inhibition ([13]; BGB combination, concentration series, at 5 µM) was 11.2%. The inhibition ([13]; at 0.5 µM) was 1.32% (inactive), the inhibition ([13]; cisplatin combination, concentration series, at 5 µM) was 2.3% and the inhibition [14] was 3.72% (inactive). The inhibition ([14]; measured here: combo with BGB IC20) was 14%, the inhibition ([14]; measured here: combo with cisplatin IC20) was -7.51% and the inhibition ([15]; at 0.5 µM) was -18% (inactive). It also gave an inhibition ([15]; cisplatin combination, at 0.5 µM) of -20.9%, an inhibition ([15]; cisplatin combination, at 5 µM) of -30.7% and an inhibition ([15]; measured here: BGB IC40 combination 0.05 uM, at 0.05 µM) of 7.73%. For the same molecule, the inhibition ([15]; single agent, at 5 µM) was -20.3%, the inhibition ([16]; at 0.5 µM) was -32.5% (inactive) and the inhibition ([16]; cisplatin combo, at 5 µM) was -24.1%. The inhibition ([16]; measured here: BGB IC40 combination, at 0.05 µM) was -39.7%, the inhibition [16, 29] was -23% and the inhibition ([16]; single agent, at 5 µM) was -29.9%. The inhibition ([17]; at 0.5 µM) was 0.47% (inactive), the inhibition [17, 27] was 4.81% and the inhibition [17, 28] was -4%. The inhibition ([17]; single agent, at 0.05 µM) was -33.2% and the inhibition ([17]; single agent, at 5 µM) was 12%.
With `CCCCC[C@H](O)/C=C/[C@@H]1[C@@H](C/C=C\CCCC(=O)O)[C@@H](O)C[C@H]1O` (tested in a mixture with another compound) the survival [18] was 6.75 (inactive), the parasite load remaining [19] was 74.8% (inactive) and 88.7% (inactive) and the viability [19] was 111% and 88.8%. The fold change [1, 20] was 0.919 (inactive), the fold change [1, 21] was 1.17 and the cell count [1, 22] was 8520. The cell count [1, 23] was 9270, the z-score [2, 24] was -0.0339 (inactive) and the z-score [2, 25] was -1.21.
